Only a selection was taken, and hits are over-represented in it overall.
mHTT CaM bind = mutant huntingtin-calmodulin interaction inhibitors – biochemical, AlphaScreen, primary screen. AlphaScreen His-mHTT/GST-CaM binding, luminescence. inhibition, % at 15 µM. 190,000 tested, 3.6% active
Pf apPOL inh = Pf-apPOL inhibitors, biochemical, fluorescence | inhibition, % at 10 µM | Recombinant Pf-apPOL, molecular beacon fluorescence, 1.5 h | 210,000 tested, 0.25% active
Of the large screens only hits and unclear results are named; the others gave an inactive call. Cut-off read from the data, not from the text of the source: active = inhibition above about 50%; inactive = the rest.

Cc1cccc(C(=O)Nc2ccc(F)cc2)c1	none
O=C(CSc1ccccc1)N1CCCc2ccccc21	none
CCOc1ccc(CN2CCc3nc(Nc4cc(OC)ccc4OC)ncc3C2)cc1	none
Cn1nc([N+](=O)[O-])nc1Sc1cccc2cccnc12	mHTT CaM bind 66
CSc1sc(C(=O)NN=Cc2ccccc2Cl)c2c1C(O)CCC2 (stereo unspecified)	none (no result: mHTT CaM bind)
O=C(CNC1=NCCC1)c1ccc(Br)cc1	none
Cc1cc(Cl)ccc1OCC(O)CNC(C)c1ccccc1 (stereo unspecified)	mHTT CaM bind 58
Cc1nc(Nc2nc3ccccc3s2)nc2c1CCC2	none
Cc1nc2c(C(=O)NC3CCCCC3C)cnn2c(C)c1Cc1cccc(Cl)c1 (stereo unspecified)	mHTT CaM bind 71.0
C=CCNC(=O)CN(Cc1ccc(Cl)cc1Cl)S(=O)(=O)c1ccccc1	none
Clc1cccc(N2CCN(c3ncnc4c3nc3n4CCCC3)CC2)c1	none
COc1ccc(C2CC(=O)Oc3c(C(CCN4CCCC(C)C4)c4ccc(N(C)C)cc4)c(OC)cc(OC)c32)cc1 (stereo unspecified)	mHTT CaM bind 101
CCSc1nnc2c(n1)OC(c1ccccc1OC)N(C(C)=O)c1ccccc1-2 (stereo unspecified)	none
Cc1cccc(Nc2nccc(C3CCCN(C(=O)c4ccc(C#N)cc4)C3)n2)c1 (stereo unspecified)	none
COc1ccc(S(=O)(=O)CCc2ccncc2)cc1	none
CCCC(=O)Nc1ccc2c(c1)OCCO2	none
S=C1NC2(CCCC2)NN1c1ccccc1	none (no result: mHTT CaM bind)
Cc1ccccc1NC(=O)C1CCCN(c2ncc(-c3ccc(F)cc3)cn2)C1 (stereo unspecified)	none
Cc1c(C)c2cc3c(-c4ccc(F)cc4)coc3cc2oc1=O	none
COc1ccc(/C=C2\SC(=N)N(c3nonc3N)C2=O)cc1	none
CCCOc1ccc(C(=O)NCCC(=O)O)cc1	none
COc1cccc(C(=O)N2CCN(Cc3ccc([N+](=O)[O-])cc3)CC2)c1OC	none
O=C(c1ccccc1)N1CCCC2(CC(c3cccnc3)=CO2)C1 (stereo unspecified)	mHTT CaM bind 97
CCCCN1C(=O)c2ccccc2CC1(C)C(=O)NCc1ccccc1OC (stereo unspecified)	none
Cc1ccccc1Cn1cc(SCC(=O)N2CCOCC2)c2ccccc21	none
O=C(Cc1csc(NC(=O)c2cnccn2)n1)NCCOc1ccc(F)cc1	none
O=C(Cc1nc(-c2ccccc2)n[nH]1)Nc1ccc(Cl)cc1	none
Cc1ccc(CN2CCc3nc(Nc4ccc5c(c4)OCCO5)ncc3C2)cc1	mHTT CaM bind 73
O=C1C2C(c3cccc(/C=C/c4ccccc4)c3)CC=CC2C(c2ccc(C(F)(F)F)cc2)N1Cc1ccccc1 (stereo unspecified)	none
COc1ccc(OC)c(NC(=O)CCN2CCCC2)c1	none
COc1ccc(/C=C2\Cc3ccccc3C2=O)c(OC)c1	none
Cc1ccc(CNC(=O)C2CCCN(C(=O)c3cccc(C(F)(F)F)c3)C2)o1 (stereo unspecified)	none
O=C(c1ccco1)N1CCCC2(C1)Nc1ccccc1NC2=NC1CCCC1 (stereo unspecified)	mHTT CaM bind 79
CCN(c1cccc(C)c1)C(C(=O)Nc1ccc(OC)cc1)c1cc2c(cc1[N+](=O)[O-])OCO2 (stereo unspecified)	none
O=C(Nc1ccccc1C(=O)O)c1ccccc1	none
Cc1cccc(-c2nc(C3CCN(S(=O)(=O)c4ccc(Cl)cc4)CC3)no2)c1	none
c1ccc(CN2CCc3nc(Nc4ccc5c(c4)OCCO5)ncc3C2)cc1	none
CC(C)(C)[C@H]1CCC(=O)N([C@H](CSc2ccccc2)Cc2ccccc2)CC1	none
COc1cc(CN2CCc3nc(Nc4ccc5c(c4)OCO5)ncc3C2)ccc1OC(C)C	mHTT CaM bind 82
Cc1ccc(-n2nc3c(c2NC(=O)c2ccco2)CSC3)c(C)c1	mHTT CaM bind 52
O=C(Nc1ccc(OCc2ccccc2)cc1)Nc1cc(-c2ccccc2)nn1-c1ccccc1	none (no result: mHTT CaM bind)
CCC(C)(C)NC(=O)CCc1c(C)nn(-c2cccc(F)c2)c1C	none
O=C1NC(=O)C2C1C1C=Cc3ccccc3N1C2C(=O)c1ccc(F)cc1 (stereo unspecified)	mHTT CaM bind 52 (no result: Pf apPOL inh)
O=C1C2=C(Nc3ccccc3SC2c2ccc(Br)cc2)c2ccccc21 (stereo unspecified)	mHTT CaM bind 70.2 (no result: Pf apPOL inh)
Cc1ccccc1C(=O)N1CCc2c(c(C(=O)NCc3ccc(F)cc3)nn2C)C1	none
COc1ccc(NC(=O)NC(c2ccccc2)c2ccccc2)cc1N1CCCC1=O	mHTT CaM bind 55
O=C(Cn1ccc2ccccc21)N1CCC(COCc2ccccc2)CC1	mHTT CaM bind 58
COc1ccc(CNC(=O)C2C3CCC(O3)C2C(=O)O)cc1 (stereo unspecified)	none
Cc1ccccc1N=c1oc2ccc(Br)cc2cc1C(N)=O	none
COc1ccc(OC)c(NC(=O)c2c(NC(=O)CN3CCCC(C)C3)sc3c2CCC3)c1 (stereo unspecified)	none
CCOc1ccccc1/C=C1\C(=O)Nc2ccc(Br)cc21	mHTT CaM bind 63
Cc1ccc(S(=O)(=O)N(/C=C2\Sc3ccccc3C2=O)c2ccc([N+](=O)[O-])cc2)cc1	mHTT CaM bind 60
CN(CC1(C)CCOCC1)C(=O)NC1CCCCC1	none
O=C1C2C(c3ccccc3)C=CC(c3ccccc3)C2C(=O)N1c1ccccc1O (stereo unspecified)	none
Cc1ccccc1-n1nc2c(c1NC(=O)c1ccc([N+](=O)[O-])cc1)CS(=O)(=O)C2	none
O=C(Nc1ccc(F)cc1)C1CC(=O)N(CCc2c[nH]c3ccc(Cl)cc23)C1 (stereo unspecified)	mHTT CaM bind 55
COc1cc2c(cc1OC)CN(C(=O)C(c1ccccc1)n1cccc1)CC2 (stereo unspecified)	mHTT CaM bind 65
CC(C)c1ccc(CNC(=O)c2cc3c(s2)CN(C(C)C)C3)cc1	none
COc1ccc(C2CC(=O)C3=C(C2)Nc2ccccc2NC3c2ccc(Cl)cc2)cc1OC (stereo unspecified)	none
CSc1ccccc1NC(=O)c1ccc(-n2ccnc2)nn1	none
O=C(c1ccc(F)cc1)N1CCC(CCNS(=O)(=O)c2cccc(Cl)c2)CC1	none
CCc1ccc(NC(=O)CSc2nnc(-c3ccco3)o2)cc1	none
CCN(c1cccc(C)c1)S(=O)(=O)c1ccc2c(c1)CC(C)N2C(C)=O (stereo unspecified)	none
COc1ccc(Cl)cc1NC(=O)CSc1nc(=O)n(CCCO)c2c1CCCC2	mHTT CaM bind 57.3
COc1ccc(N(C(=O)C2CCCCC2)C2C=CS(=O)(=O)C2)cc1 (stereo unspecified)	none
Cc1nn(CCCC(=O)Nc2cc(Oc3ccccc3)cc([N+](=O)[O-])c2)c(C)c1[N+](=O)[O-]	mHTT CaM bind 96
COc1cc(Nc2ncc3c(n2)CCN(Cc2cccc(OC)c2OC)C3)cc(OC)c1	none
COc1ccc(-c2nc3ccc(C)cn3c2NC(=O)C(Cl)Cl)cc1OC	mHTT CaM bind 52
O=C(Nc1ccc2c(c1)OCCO2)C1CCN(c2cc(N3CCSCC3)ncn2)CC1	mHTT CaM bind 64
Cc1cc(C)c(CNC(=O)c2cn3c(n2)CN(CC(C)C)CC3)c(C)c1	mHTT CaM bind 71
NC(=O)CSc1ccc(-c2ccccn2)nn1	mHTT CaM bind 100.1
COc1ccc2[nH]cc(CCN3CC(C(=O)Nc4cc(F)cc(F)c4)CC3=O)c2c1 (stereo unspecified)	none
O=c1cnn(C2OC(CO)C(O)C2O)c(=S)[nH]1 (stereo unspecified)	none (no result: Pf apPOL inh)
Cc1ccc(C(=O)CC(=O)c2ccccc2C)c(O)c1	none

Bioassay records: PubChem, University of Kansas High Throughput Screening Laboratory
